Screens: PubChem BioAssay, National Center for Advancing Translational Sciences (NCATS)
AMA1-RON2 inh – AMA1-RON2 (P. falciparum) interaction inhibition; AlphaScreen AMA1-biotinylated RON2 peptide binding; hit rate 0.2% among 360,000; Potency, µM (titrated, usually from 58.2 µM), inactives show at the top dose activity change, negative = inhibition, usual class: inhibitors;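 also: potency is read from the fitted curve at half-maximal effect; 0% = vehicle wells and -100% = peptide control; nearly all actives have a fitted effect of over 45% in size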
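AMA1 (3D7) with his tag at 25 nM final met compounds first, then biotinylated RON2 peptide at 25 nM; detection used donor plus acceptor beads, 10 µg/mL apiece, read by AlphaScreen after 30 min at room temperature.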
Cycloheximide cs – counter-screen hit for Shiga toxin inhibitors, cycloheximide. cell reporter, cycloheximide protein synthesis inhibition counterscreen. max response, %. hit rate 12% among 300,000; in the data active = max response mostly above about 13%, no sharp cut-off; inactive = mostly below about 14%; also: read at 38.3 µM for the half of the compounds with a filed dose; 0% is about no effect
AmpC inh no detg – AmpC beta-lactamase inhibition without detergent; AmpC nitrocefin hydrolysis, absorbance 480 nm, 0.0001% Triton; Potency, µM (top dose mostly 57.1 µM), without a hit: top-dose activity change, negative = inhibition, usual class: inhibitors; hit rate 0.52% among 330,000; AID 485341;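 also: potency is read from the fitted curve at half-maximal effect; plate controls were no compound for no effect and no enzyme for full effect; nearly all actives have a fitted effect of over 20% in size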
Target sequence (P00811 whole entry, looked up): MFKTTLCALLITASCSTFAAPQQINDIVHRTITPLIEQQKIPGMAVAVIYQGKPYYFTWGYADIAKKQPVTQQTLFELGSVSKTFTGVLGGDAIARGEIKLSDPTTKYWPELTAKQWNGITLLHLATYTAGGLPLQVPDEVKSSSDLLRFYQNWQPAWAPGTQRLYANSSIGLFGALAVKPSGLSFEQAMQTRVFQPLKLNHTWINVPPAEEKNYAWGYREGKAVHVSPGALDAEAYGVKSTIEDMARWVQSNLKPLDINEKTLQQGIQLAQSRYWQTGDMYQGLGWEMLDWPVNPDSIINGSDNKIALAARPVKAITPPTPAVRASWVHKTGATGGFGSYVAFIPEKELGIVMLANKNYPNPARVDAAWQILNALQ
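AmpC (5.3 nM in the dispensed reagent) in 20 mM phosphate pH 7.0 with 0.01% (detergent screen) or 0.0001% Triton X-100 was preincubated with compounds for 15 min at room temperature. Nitrocefin was then added from an 800 uM solution, and hydrolysis was followed at 480 nm.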
AmpC inh detg – inhibitors of E. coli AmpC beta-lactamase with detergent; AmpC hydrolysis of nitrocefin, absorbance 480 nm, 0.01% Triton; Potency, µM (top dose mostly 114 µM), for the others: at the top dose activity change, negative = inhibition, most hits filed as inhibitors; hit rate 0.041% among 370,000;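 also: potency is read from the fitted curve at half-maximal effect; 0% = no-compound wells and -100% = no-enzyme wells; nearly all actives have a fitted effect of over 25% in size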
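20 mM phosphate pH 7.0 + 0.01% (detergent screen) or 0.0001% Triton X-100; 5.3 nM AmpC reagent; cpd preinc 15 min RT; nitrocefin (800 uM stock) to start; A480 q20 s × 4 min; Activity was normalised to no-enzyme and no-compound control wells.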
Shiga toxin inh – Shiga toxin inhibition; hit rate 9.2% among 290,000; AID 2315; Vero cells, Shiga toxin protein synthesis inhibition reporter; inhibition, % at 38.7 µM; in the data active = inhibition mostly above about 28%, no sharp cut-off; inactive = mostly below about 43%; also: 0% is about no effect
SARS PLP yeast – inhibitors of SARS-CoV papain-like protease in yeast | S. cerevisiae expressing SARS-CoV PLpro, growth rescue | Potency, µM (highest dose often 32.9 µM), for inactives: top-dose activity, positive = growth rescue, hits mostly activators | hit rate 0.19% among 330,000 | AID 485353; calls by dose curve; also: potency is read from the fitted curve at half-maximal effect; 0% is about no effect; nearly all actives have a fitted effect of over 55% in size
Numbers without * were called inactive; ? = inconclusive; . = no result shown. The sample as a whole holds a higher share of hits than the screen did. Unless noted, calls follow the shape of the dose curve; as a rule, active = well fitted curve in the direction sought with a large enough effect; inconclusive = small, poorly fitted or top-dose-only effect, or another doubt; inactive = no such curve, though single readings can be large; an effect the other way counts as inactive or inconclusive.

SMILES	AMA1-RON2 inh	Cycloheximide cs	AmpC inh no detg	AmpC inh detg	Shiga toxin inh	SARS PLP yeast
O=C(COc1cccc(Cl)c1Cl)Nc1ccc2c(c1)CCC2	-1.7%	0.5	-13.7%	-13.3%	7.7	6.1%
CN(C)c1ccc(/C=N/NC(=O)C[n+]2ccccc2)cc1	45.4%	.	.	.	.	.
Clc1cccc(/C=N/Nc2ncnc3ccccc23)c1	69.2%	35.3*	-3.9%	-2.5%	62.2*	-10.9%
Cc1ccc(C)c(NC(=S)N2CCN(S(=O)(=O)c3ccccc3)CC2)c1	-11.1%	6.9	-30.1%	?	-8.1	6.8%
COCCNC(=O)COCc1cc(-c2ccc3c(c2)OCO3)on1	-0.8%	12.8	-3.7%	-10.1%	35.1	-0.8%
O=C(N/N=C/c1ccc(Cl)cc1Cl)c1cccc(N2CCCC2=O)c1	7.9%	15.8*	30.0%	2.1%	44.2	1.3%
O=C(Nc1c(-c2ccccc2)nc2ncccn12)c1cc2ccccc2oc1=O	-2.5%	35.7*	-2.6%	-10.6%	-17.9	9.3%
COc1ccc(S(=O)(=O)N2CCN(C(=O)c3ccc([N+](=O)[O-])o3)CC2)cc1	2.0%	-0.7	-4.8%	-5.1%	-2.3	-2.2%
Cc1ccc(NC(=S)N(CCCN2CCOCC2)Cc2ccco2)cc1	6.0%	1.4	-10.8%	?	-8.4	1.7%
Nn1c(SCC(=O)Nc2ccc3c(c2)OCO3)nnc1-c1ccc(Cl)cc1	-3.2%	-1.5	-19.3%	3.9%	0.8	2.9%
NS(=O)(=O)c1ccc(NC(=O)COc2ccc(S(=O)(=O)N3CCCC3)cc2)cc1	-3.9%	-4.9	-12.9%	6.4%	-13.4	1.1%
N#Cc1ccccc1NC(=O)CSc1nnc(-c2ccc(F)cc2)n1-c1ccccc1	-6.4%	-1.9	-13.3%	?	-12.0	0.9%
O=c1oc2ccccc2cc1-c1csc(NN=C2CCCCC2)n1	35.2%	44.8*	-51.0%	-12.6%	80.8*	8.0%
Nc1nnc(SCC(=O)Nc2cccc(S(=O)(=O)N3CCCCC3)c2)s1	11.8%	.	-44.8%	-9.3%	.	0.9%
CCN(CC(=O)Nc1ccc(NC(C)=O)cc1)C(=O)c1c(-c2c(F)cccc2Cl)noc1C	-5.0%	11.5	34.4%	4.4%	-7.5	-0.2%
O=S(=O)(Nc1ccc(F)cc1)N1CCOCC1	6.7%	34.0*	-4.3%	2.8%	4.2	-0.1%
NC(=O)c1c(NC(=O)CCCC(=O)O)sc2c1CCCCCC2	-1.0%	2.0	-3.7%	-0.1%	21.2	10.0%
CN(C)c1cccc(C(=O)OCC(=O)N(C)c2ccccc2)c1	-8.3%	7.2	10.4%	-5.2%	-4.8	-2.3%
Nc1nc2ccccc2n1/N=C/c1ccc2c(c1)OCO2	-6.7%	31.9*	-25.9%	1.2%	91.4*	0.7%
Cc1cc(C(=O)NC(=S)Nc2cccc(NC(=O)C(C)C)c2)ccc1[N+](=O)[O-]	45.2%	35.6*	-16.1%	?	9.8	-24.5%
COc1ccc(CNC(=O)C2CSCCS2)cc1 (stereo not given)	-1.2%	24.2*	-13.0%	-1.1%	30.5	-3.4%
O=C(Nc1cccn2ncnc12)c1cccc(C(F)(F)F)c1	-0.9%	23.9*	2.6%	?	44.5	-3.8%
CCOC(=O)c1cnn2c(C)cc(-c3ccc(F)cc3)nc12	2.4%	33.5*	22.3%	?	53.4	5.3%
CCC(C)c1ccc(NC(=O)C2CCCN(c3ncccn3)C2)cc1 (stereo not given)	6.6%	33.0*	42.1%	6.9%	50.1*	-9.1%
COc1ccc(N2CCN(CC(O)COc3ccc(C(C)(C)C)cc3)CC2)cc1 (stereo not given)	.	.	.	-1.3%	.	.
CCn1c(SCC(=O)c2ccc(O)c(O)c2)nnc1-c1ccc(C)cc1	14.1%	0.5	-46.5%	?	-6.3	-2.4%
CCN(CC)C(=O)C1CCN(C(=O)c2oc3ccc(C)cc3c2C)CC1	8.5%	17.1*	101.4%	2.3%	16.1	-0.1%
CO/N=C/C(NC(=O)c1ccc(C(F)(F)F)cc1)C(=O)OC (stereo not given)	5.5%	23.2*	0.6%	-19.9%	47.7	-4.9%
O=C(N/N=C/c1ccc2c(c1)OCO2)c1sc2cc(Cl)ccc2c1Cl	4.0%	6.0	-7.9%	-11.4%	-10.8	17.0%
